This is a sample that favours compounds with a hit; in the whole collection about 2.3% have one here.
CHO-K1 Ca PAM – nonselective activator or artifact in parental CHO-K1 calcium assay. hit rate 0.02% among 360,000. ATP EC20, Fluo-8 calcium fluorescence; 0% at ATP EC20, 100% at ATP max. activation, % at 3 µM;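 active = activation above the run cutoff, the mean activation of all test compounds plus 3 SD, cut at about 40% in these data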;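 note: peak over basal fluorescence ratio in a 140 s read after ATP addition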
CHO-K1 Ca antag – M1 antagonist counterscreen hit in parental CHO-K1 cells. inhibition, % at 3 µM. hit rate 0.6% among 360,000. ATP-induced calcium, Fluo-8 fluorescence;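 active = inhibition above a per-plate cutoff, the plate's mean sample inhibition plus 3 SD, cut at about 24% in these data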;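 note: 0% = DMSO plus EC80 ATP and 100% = DMSO alone without ATP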
M1 antag – blocks human M1 muscarinic receptor. P11229. CHO-K1 hM1, Fluo-8 calcium fluorescence, ACh EC80 antagonist. inhibition, % at 3 µM. hit rate 1.3% among 360,000. AID 588852;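 active = percent inhibition above its own plate's cutoff, namely the mean of that plate's compound wells plus 3 SD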;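 note: peak over basal fluorescence ratio during 140 s after agonist addition; 0% = ACh EC80 plus DMSO and 100% = DMSO alone without agonist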
Target sequence (P11229 whole entry, looked up): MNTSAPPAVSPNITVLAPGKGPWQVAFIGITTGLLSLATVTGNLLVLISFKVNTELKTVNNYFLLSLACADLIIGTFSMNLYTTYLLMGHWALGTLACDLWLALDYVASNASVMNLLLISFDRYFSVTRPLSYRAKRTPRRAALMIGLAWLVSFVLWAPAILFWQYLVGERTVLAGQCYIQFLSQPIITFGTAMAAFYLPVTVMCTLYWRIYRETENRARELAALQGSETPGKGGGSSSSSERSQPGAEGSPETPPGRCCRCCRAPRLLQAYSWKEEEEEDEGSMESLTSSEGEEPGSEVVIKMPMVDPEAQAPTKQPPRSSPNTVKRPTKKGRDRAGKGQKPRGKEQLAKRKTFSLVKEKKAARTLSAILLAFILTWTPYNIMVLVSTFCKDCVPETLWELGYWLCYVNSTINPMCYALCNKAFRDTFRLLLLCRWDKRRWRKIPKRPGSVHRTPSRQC
M1 ag parental – counter-screen for M1 agonists: effect in parental CHO-K1 cells | hit rate 0.48% among 360,000 | Fluo-8 calcium fluorescence; scaled to maximal ATP response, vehicle zero | activation, % at 3 µM; in the data active = activation above about 15%;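 note: untransfected CHO-K1 host cells lacking M1 receptor as counterscreen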
M1 PAM – positive allosteric modulators of human M1 muscarinic receptor; P11229; CHO-K1 hM1, Fluo-8 calcium fluorescence, ACh EC20; 0% = ACh EC20, 100% = maximal ACh; activation, % at 3 µM; hit rate 0.088% among 360,000; in the data active = activation above about 19%, passing the limit was not always enough
M1 ag – activates human CHRM1 receptor; CHO-K1 hM1, Fluo-8 calcium fluorescence, agonist mode; 0% DMSO, 100% acetylcholine EC100; activation, % at 3 µM; hit rate 0.33% among 360,000; AID 588814;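 active = activation above the run's mean compound activation plus 3 SD, cut at about 16% in these data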;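 note: peak over basal fluorescence ratio within a 140 s kinetic read after compound addition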
An asterisk follows results filed as active; . = no result given.

SMILES	CHO-K1 Ca PAM	CHO-K1 Ca antag	M1 antag	M1 ag parental	M1 PAM	M1 ag
COc1ccc(/C=C/c2nnc(NC(=O)CSc3ccc(Cl)cc3)s2)cc1	26	-5	8	1	-3	-2
Cc1ccc(C)c(NC(=O)c2cc([N+](=O)[O-])cc([N+](=O)[O-])c2)c1	3	5	4	5	0	-2
CC(=O)Nc1ccc(SCCC2CCCCN2C)cc1 (stereo not given)	-2	-5	25*	0	-19	-12
COc1ccc(C(=O)NC(=S)NNC(=O)c2ccc(C)cc2)cc1	-25	14	31	82*	-21	87*
COc1ccc(C(=O)OCC(=O)Nc2ccc(OC(F)F)cc2)c(OC)c1	-6	25*	-2	0	3	-5
O=C(NCCc1nc2ccccc2[nH]1)c1ccc(Cl)c([N+](=O)[O-])c1	19	9	29*	3	-27	-8
Cc1sc2ncnc(N3CCC(C(=O)N(C)CC(=O)Nc4ccccc4Br)CC3)c2c1C	4	0	35*	10	-10	0
O=C(Cn1c(=O)oc2cc(S(=O)(=O)N3CCc4ccccc43)ccc21)N1CCCCC1	23	-13	-2	1	10	-3
COc1cc(/C=C/C(=O)CC(=O)/C=C/c2ccc(O)c(OC)c2)ccc1O	-15	29*	24	19*	-20	19*
COc1ccc(CNC(=O)CCCn2c(SCC#N)nc3cc4c(cc3c2=O)OCO4)cc1	-7	22	4	0	-1	-3
CCOC(=O)C1(Cc2ccccc2)CCCN(Cc2cnn(CC)c2)C1 (stereo not given)	15	-14	-16	0	9	-5
NC(N)=Nc1nc(-c2ccccc2)c2cc(F)ccc2n1	12	-4	6	0	-6	-8
O=C(O)c1ccc(N/N=C/c2c(F)cccc2Cl)cc1	8	-13	-17	1	15	-3
COc1cccc(NC(=S)NCCc2ccccn2)c1	5	0	-6	0	11	-6
COc1ccc(Br)c(C(=O)N2CCN(S(=O)(=O)c3cccs3)CC2)c1	7	0	-4	1	1	-3
C/C(=N\Nc1ccccn1)c1ccc(OC(F)F)cc1	16	-2	-8	17*	4	-6
COc1ccc(S(=O)(=O)N2CCOCC2)cc1NC(=O)c1c(C)noc1C	7	9	-13	0	6	-5
COc1cccc(NC(=O)Nc2nc(SC)ns2)c1	-12	20	6	14	0	6
CN1CCC(N(C)C(=S)Nc2ccc(F)cc2)CC1	4	-4	3	0	4	-4
Cc1ccc(NC(=O)CCCCCC2NC(=O)NC2C)cc1 (stereo not given)	18	-12	-8	1	6	-4
OCC[C@H]1C[C@@H](O)[C@H](O)[C@]2(CCc3ccccc3CO2)O1	10	-14	-2	0	5	18*
Oc1ccccc1N=Cc1c(O)ccc2oc3c(c12)CCCC3	15	-4	-17	16*	5	-2
COc1ccc(NC(=O)c2cccc(S(=O)(=O)Nc3ccc(Br)cc3)c2)cn1	-1	18	18	16*	-9	-2
OC(CNCCNc1ncccc1C(F)(F)F)Cn1ccc2ccccc21 (stereo not given)	22	-15	0	6	-3	20*
CC(C)N(Cc1nnc(-c2ccc(Cl)cc2)o1)C(=O)c1cc2ccccc2o1	1	-7	12	0	-7	-6
SMILES	CHO-K1 Ca PAM	CHO-K1 Ca antag	M1 antag	M1 ag parental	M1 PAM	M1 ag
CCOC(=O)[C@]12CCC=C1N(Cc1ccc(Cl)cc1Cl)C(=O)[C@H](CC(=O)NCCCN1CCCC1=O)C2	-4	-6	.	0	.	.
CC1=C(C(=O)Nc2ccccc2)C(c2ccco2)C(C#N)=C(SCC(=O)Nc2cccc(C)c2C)N1 (stereo not given)	5	-16	-2	0	5	0
COc1ccccc1CN1CCC(CNS(=O)(=O)c2cc(-c3cc(C)no3)ccc2OC)CC1	1	-18	93*	1	-24	-6
Cn1c(=O)c2c(nc(OC3CCCCCC3)n2C)n(C)c1=O	-2	-9	-9	0	2	2
COc1ccccc1CN(C)C[C@H]1OCc2cnnn2CCCC(=O)N([C@@H](C)CO)C[C@@H]1C	14	-1	102*	1	-34	-11
O=C(CSc1nnc(Nc2ccccc2F)s1)NC1CC1	2	-6	0	0	6	-1
COc1ccc(C(=O)/C=C/c2ccc(N(C)C)cc2)c(OC)c1	-25	45*	53*	82*	-20	69*
